In PubChem BioAssay AID686978 (National Center for Advancing Translational Sciences (NCATS), 2013):
Among all 420,000 compounds or so, about 64,000 (15%) were called active. Another 27% or so got no clear call; they are omitted. Not all results are given here. Values without a mark were called inactive. Calls come from the whole dose curve; as a rule, active = well fitted inhibition curve with a large enough effect; inconclusive = small, poorly fitted or top-dose-only effect; inactive = flat fitted curve, though single readings scatter.

experiment: qHTS for Inhibitors of human tyrosyl-DNA phosphodiesterase 1 (TDP1): qHTS in cells in absence of CPT; conditions: DT40 Tdp1-/- hTDP1 cells, no CPT, ATP luminescence, 48 h; activity change, negative = growth inhibition: at 46.2 µM (top of the series); note: nearly all actives have a fitted effect of over 55% in size
Summary of the method: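 Chicken DT40 Tdp1-/- cells stably complemented with human TDP1 were seeded at 400 cells/well with DMSO in place of 20 nM camptothecin. After compound pinning, cells grew at least 48 hr at 37 °C; viability read by CellTiter-Glo luminescence.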
% is set by controls: 0 for no effect and ±100 for the full control effect; potency is the fitted concentration of half-maximal effect.

Structure (SMILES)	activity change, negative = growth inhibition	Potency
Cc1cc(NC(=O)CSc2nnc(-c3ccco3)n2N)no1	-0.944%	
O=C(C1=C(O)C(=O)N(c2ncccn2)C1c1cccs1)c1ccco1 (stereo unspecified)	-0.816%	
Cc1ccccc1CNC(=O)CSc1nnc(C)c2c(C)n(-c3ccccc3)nc12	-24.4%	
CN(C(=O)CSc1nnc(Nc2ccccc2)s1)C1CCS(=O)(=O)C1 (stereo unspecified)	-10.7%	
CCCC(=O)Nc1cc(OCC)c(NC(=O)NC2CCCCC2)cc1OCC	-4.1%	
O=C(Nc1ccc(CSc2ccccc2)cc1)c1ccc(CN2CCOCC2)cc1	1.03%	
COc1ccc(CC(=O)Nc2nc3n(n2)C(c2ccccc2)CC(=O)N3)cc1OC (stereo unspecified)	-18.7%	
Cc1nn(CC(=O)NC2CCCCC2)c(=O)c2cccn12	7.78%	
COc1cc2c(cc1OC)CN(C(=O)c1ccc(S(=O)(=O)N3CCCCCC3)cc1)CC2		14.6 µM (active)
O=C(CN1C(=O)c2ccccc2C1=O)NCc1ccc(C(=O)O)cc1	-16.5%	
CCOC(=O)c1ccc(NC(=O)Cn2cc(S(=O)(=O)Cc3ccccc3F)c3ccccc32)cc1	-26.3%	
CC1=C(C(N)=O)C(c2ccc(Br)cc2)n2ncnc2N1 (stereo unspecified)	-12.6%	
CN(CC(=O)NCCc1ccccn1)S(=O)(=O)c1ccc(Cl)cc1	0.788%	
Cc1ccc(S(=O)(=O)c2c[nH]c3ccc(Cl)cc3c2=O)cc1	-4.52%	
COc1ccc(S(=O)(=O)N2CCOCC2)cc1C(=O)NC1CCCCC1	-6.05%	
O=c1oc2ccccc2cc1-c1csc(Nc2ccc(O)cc2)n1		8.2 µM (active)
Cc1cccc(-n2cnc(C(=O)NNC(=S)Nc3ccccc3)c2)n1		23.1 µM (active)
CC(=O)Oc1ccc2c(c1)C(=O)c1ccccc1C2=O	-18.9%	
CCOCCCNC(=O)C(NC(=O)c1ccc(=O)[nH]c1)c1ccc(C)cc1 (stereo unspecified)	-13.8%	
FC(F)(F)c1nnc2ccc(N3CCN(c4ccccc4)CC3)nn12	-23.8%	
O=C(CN1C(=O)NC2(CCCCC2)C1=O)N1CCN(C(=O)c2cccs2)CC1	-3.5%	
COc1ccccc1CCNS(=O)(=O)c1cc2c3c(c1)C(C)C(=O)N3CCC2 (stereo unspecified)		2.91 µM (active)
CCOC(=O)CSc1nnc(CNC(=O)c2ccco2)n1-c1ccc(F)cc1	6.97%	
COCCN(CCOC)S(=O)(=O)NC[C@H]1O[C@@H](n2cnc3c(N)ncnc32)[C@H](O)[C@@H]1O	-1.26%	

Structure (SMILES)	activity change, negative = growth inhibition	Potency
N#Cc1c(NCCO)ccc([N+](=O)[O-])c1NCCO	0.687%	
O=C(CCn1ccc2cc(S(=O)(=O)N3CCCC3)ccc21)NCc1cccc(Cl)c1		20.6 µM (active)
CC(=O)c1c(C)[nH]c(C(=O)OCC(=O)Nc2sc3c(c2C#N)CCCC3)c1C		16.4 µM (active)
Brc1cccc(-c2nnn3c2nc(NC2CCCCC2)c2ccccc23)c1	-26.7%	
O=C(NNS(=O)(=O)c1ccc(Cl)cc1)C1CCN(Cc2ccccc2)CC1	-15.1%	
Nc1nc(NC(=O)/C=C/c2ccccc2)nn1-c1ccccc1	-3.08%	
COc1cccc(-c2cc3nc4c(c(N5CCC6(CC5)OCCO6)n3n2)CCCC4)c1		20.6 µM (active)
CSc1ncc(Cl)c(C(=O)Nc2cc(C)ccc2C)n1	15.7%	
O=C(CNCCO)NC12CC3CC(CC(C3)C1)C2	0.175%	
O=c1ccn(Cc2ccccc2Cl)cc1	-7.73%	
CCCCCc1ccc(-c2ccc(C(=O)O)cc2)nc1	-3.48%	
COc1ccc(NC(=O)C(c2ccccc2)N2Cc3ccccc3C2=O)cc1 (stereo unspecified)	-8.19%	
COc1cc2nc(C#Cc3nc4cc(OC)c(OC)cc4[nH]3)[nH]c2cc1OC	-2.38%	
CCOc1ccc(CN2CCN(CCCc3ccccc3)C(CCO)C2)cc1 (stereo unspecified)		20.6 µM (active)
O=C1CC(c2c(F)cccc2Cl)C(n2cncn2)C(O)=C1C1NCCc2ccccc21 (stereo unspecified)	-4.41%	
O=S(=O)(c1ccc(-c2ccno2)s1)N1CCCCC1	-13%	
C=CCC(NCc1ccco1)c1ccc(OC)cc1 (stereo unspecified)	-9.38%	
O=C(Cc1ccccc1)NCC1OCCc2ccccc21 (stereo unspecified)	-8.35%	
CCc1cccc(NC(=O)CCC(=O)O)c1	-3.95%	
Cc1ccc(Cc2cncc(O)c2)cc1S(=O)(=O)O	-0.5%	
CCOC(=O)C1CCN(C(=O)COc2cc(C)c(Br)c(C)c2)CC1	-22.3%	
O=C(c1ccccc1)c1ccc(OC(=O)N2CCCC2)cc1	-25%	
COC(=O)Cc1ccc(NC(=S)NCc2ccccc2)cc1	-29.3%	
Cc1ccc(NC(=O)C(Cc2ccccc2)NS(=O)(=O)c2ccc3c(c2)oc(=O)n3C)cc1C (stereo unspecified)	5.28%	

Structure (SMILES)	activity change, negative = growth inhibition	Potency
CCc1cccc(NC(=S)N(CCN(C)C)C2CCN(C(C)C)CC2)c1	-23.1%	
CCC(C)[C@@H](C(=O)N1CCNCC1)n1cc(CCCCN)nn1 (stereo partly specified)	-5.37%	
CCN(CC)c1ccc2oc(=O)c(C)nc2c1		5.8 µM (active)
O=C(CSCc1c(Cl)cccc1Cl)NN1C(=O)c2ccccc2C1=O	-2.81%	
CC1(C(=O)NS(=O)(=O)c2cccc(F)c2)CCN1C(=O)Cc1cc(F)ccc1F (stereo unspecified)	8.26%	
Cc1ccc(C)c(C(=O)N2CCC(n3nccc3NC(=O)C3CC3)CC2)c1	-4.33%	
CCCCCCCNc1nc(Cl)nc(NCCO)n1	-13.2%	
COc1ccc(CNS(=O)(=O)c2cc3c4c(c2)CCN4C(=O)CC3)cc1	-21%	
CNC(=O)c1ccsc1NC(=O)c1ccc(S(=O)(=O)N2CCOCC2)cc1		23.1 µM (active)
COC(=O)c1ccc(NCc2cc(O)ccc2O)cc1		4.61 µM (active)
CCCN1CC=C2C(C#N)=C(N)C(C#N)(C#N)C(c3cc(OC)ccc3OC)C2C1 (stereo unspecified)	-27.2%	
COc1ccc(Cl)cc1NC(=O)NCC1CCN(Cc2ccccc2F)CC1	-0.532%	
O=C(CNC(=O)c1cc(=O)[nH]c2ccccc12)Nc1ccc(F)c(F)c1	9.3%	
Cc1ccc(SCCC(=O)Nc2cc(C)on2)cc1	1.17%	
CCOC(=O)N1CCC(NC(=O)c2ccc3nc(N4CCOCC4)sc3c2)CC1	-11%	
O=c1[nH]n2c(-c3ccccc3)nc(O)c2c2ccccc12	-0.971%	
CC1CC(C)CN(C/C=C/c2ccccc2[N+](=O)[O-])C1 (stereo unspecified)	-22.6%	
Cc1cc(N(C)C)cc(C)[n+]1[O-]	-2.53%	
COC(=O)c1ccc(C(=O)NC2CC(C)(C)Cc3c2cnn3-c2ccc(F)cc2)nc1 (stereo unspecified)		3.66 µM (active)
COc1cccc(-c2nc3cc(C)ccc3o2)c1	-25.6%	
COc1cccc(C(=O)NNC(=O)c2cccc(F)c2)c1	-17%	
C/C(=N\Nc1nc(Nc2ccccc2)nc(N2CCOCC2)n1)c1cccs1		20.6 µM (active)
CCN(CC)S(=O)(=O)c1ccc2c(c1)N(CC(=O)NCc1ccccc1)C(=O)CS2	-10.2%	
